Reference: PubChem BioAssay (NCI)
About 83,000 compounds went through this panel and 20% of them were active in at least one assay; those are over-represented in the sample as a whole.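 Percent growth is the endpoint: 0 to 100 indicates growth inhibition (40 means 60% inhibition), 0 means no net growth, and negative values indicate cell death.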 Unmarked numbers belong to inactive results. Calls of active or inactive are those of the source. The calls were made as follows: active = growth percent below 10; inactive = the rest.

Experiments:
Assay in all cases: NCI-60 one-dose screen, 48 h (100 = growth as untreated, 0 = no growth, -100 = all killed)
Conditions in all cases: 10 µM unless noted
[1] = tested on: HCT-15 colon
[2] = tested on: HT29 colon
[3] = tested on: SNB-75 CNS
[4] = tested on: SNB-19 CNS
[5] = tested on: U251 CNS
[6] = tested on: PC-3 prostate
[7] = tested on: SK-MEL-5 melanoma
[8] = tested on: UACC-62 melanoma
[9] = tested on: LOX IMVI melanoma
[10] = tested on: SK-MEL-28 melanoma

Structure (SMILES) | growth [1] | growth [2] | growth [3] | growth [4] | growth [5] | growth [6] | growth [7] | growth [8] | growth [9] | growth [10]
C/C(=N\NC(=O)CSc1nc2sc3c(c2c(=O)n1-c1ccccc1)CCC(C)C3)c1ccc(Cl)cc1 (stereo not given) | 25.7% | 62.8% | 41.5% | 35.3% | 26.7% | 31.7% | -14.9% (active) | 4.83% (active) | 6.72% (active) | 25.4%
COc1ccc(NS(=O)(=O)c2ccc(-c3cnc(C4CC4)o3)cc2)cc1Cl | 29.3% | 10.6% | -2.75% (active) | 43.8% | 36% | 25.2% | 18.1% | 34.1% | 39.5% | 66.9%
CC(=O)c1ccc(NC(=O)COc2ccc(C3SCC(=O)N3c3ccc(Br)cc3)cc2)cc1 (stereo not given) | 98.4% | 107% | 100% | 95.2% | 100% | 91.6% | 96.4% | 79.5% | 92.1% | 104%
O=C(Nc1ccc(F)cc1)c1cc(-c2ccc(F)cc2F)ccc1O | 11.4% | 101% | 7.01% (active) | 8.06% (active) | 6.63% (active) | 5.81% (active) | -63.9% (active) | 5.12% (active) | 4.96% (active) | 21.9%
COc1cc(C2CC(c3ccc(Nc4nc(NCCO)nc(Nc5ccc(Cl)cc5)n4)cc3)=Nc3c(N)nc(N)nc3N2)cc(OC)c1OC (stereo not given) | 54.2% | 60.9% | 91.4% | 47.1% | 38.7% | 41.9% | 53.4% | 77.6% | 53.1% | 96.4%
COc1ccc(C(=O)n2cc(C=O)c3ccccc32)cc1 | 87.9% | 118% | 99% | 87.5% | 93.9% | 90.5% | 98.1% | 81.6% | 76.2% | 102%
COc1cc(-c2nc(SCc3ccc(C)cc3)[nH]c(=O)c2C#N)ccc1OCc1ccccc1 | 97.9% | 109% | 96.6% | 97.2% | 102% | 107% | 87.8% | 97.8% | 114% | 101%
O=C(C[n+]1ccnc2ccccc21)c1ccc(O)c(O)c1 | 12.8% | 18.3% | 98.2% | 80.8% | 63.8% | 44.7% | 81.6% | 54.6% | 8.68% (active) | 63.3%
CCN(CC)Cc1c(-c2cccc(OC(F)(F)F)c2)[nH]c2ccc(N3CCCC3)cc2c1=O | 90.1% | 104% | 88.1% | 90.6% | 99.6% | 90.5% | 98.3% | 82.7% | 90.9% | 92.2%
COc1cc(C(=O)c2cc(C(C)=O)c3c4ccccc4ccn23)cc(OC)c1OC | 28.5% | 39.6% | 45.3% | 64.3% | 73.6% | 48.1% | 22.9% | 38% | 58.4% | 80.9%
CCC(=O)Nc1ccc(-c2nc(-c3cccc(O)c3)c(-c3ccnc(Br)c3)[nH]2)cc1 | 78.6% | 51.7% | 8.26% (active) | 58% | 47.8% | 60.5% | 77% | 34.6% | 59.3% | 59.1%
O=c1cc(-c2ccccc2)nc2sc(-c3c[nH]c4ccc(F)cc34)nn12 | 67.8% | 73.2% | -37.9% (active) | 77.5% | 57.9% | 64.9% | 69.8% | 68.1% | 72% | 67.7%
CC1=C2C(=C[C@@](C)(COS(N)(=O)=O)[C@@H]2O)C(=O)[C@](C)(O)C12CC2 | 67.6% | 56.8% | 72.6% | 72.4% | 71.8% | 58.5% | 89.5% | 62.1% | 77% | 87.6%
C/C=C/[C@@H]1C=C[C@@H]2C[C@H](C)CC[C@H]2[C@]1(C)/C(O)=C1/C(=O)[C@H](CO)N(C)C1=O | 39.4% | 61.9% | 75.5% | 43.2% | 47% | 45.7% | 52.4% | 46.9% | 53.5% | 63.2%
CCOC(=O)C1=C(C)Nc2nc3ccccc3n2C1c1cccc(Br)c1 (stereo not given) | 48.5% | 49.3% | 53.9% | 77.2% | 88.8% | 84.1% | 80.4% | 60.3% | 82.3% | 84.9%
COc1ccc(Cn2cc3c(c2-c2cc(OC)c(OC)c(OC)c2)CCCc2cnoc2-3)cc1 | 20.1% | 14.7% | -17.6% (active) | 23.1% | 28.6% | 44.4% | 21.6% | 33.9% | 35.8% | 64.4%
CCOC(=O)c1c(Nc2ccccc2)nn2c(-c3ccc(Br)cc3)ccnc12 | 66.4% | 76.7% | 65.2% | 56.8% | 66.3% | 80.9% | 81.2% | 79.3% | 56.4% | 78.3%
O=S(=O)(Nc1ccc2c(c1)OC(F)(F)O2)c1ccc(-c2cnc(C3CC3)o2)cc1 | 26.2% | 17.2% | 19% | 47% | 32.6% | 45.3% | 38% | 29.4% | 37.7% | 58.3%
O=C1CSC(=O)N1Cc1cc2ccccc2nc1Cl | 101% | 107% | 84.7% | 99.8% | 97.6% | 96.8% | 99.7% | 93.9% | 97.4% | 109%
Oc1ccc(CSc2nnc(-c3ccc(Oc4ccccc4)cc3)o2)c2cccnc12 | 9.07% (active) | 94.4% | -25.3% (active) | 17.3% | -4.12% (active) | 20.4% | 16.6% | 22.6% | 19.8% | 52.2%
CNC(=O)c1c(NC(=O)c2ccc(F)cc2F)sc2c1CCC(=O)C2 | -2.45% (active) | 12.8% | 4.82% (active) | 19.1% | 12.6% | 11.7% | -64.9% (active) | -25.5% (active) | 14.5% | 30.2%
Cn1cc(-c2nn3cc(-c4cccnc4)nc3s2)c2ccccc21 | 12.5% | 11.2% | 31.4% | 42.6% | 26.6% | 35.8% | 11.1% | 31.1% | 37.9% | 50.7%
